The full ranking holds about 9,900 sequences; the median of “r (bound/input frequency ratio)” is about 0.7, and the highest 2% start at about 6.5. Many of the other results were omitted from the sample, so the highest values are more common in it than they were.
B1: ENSMUSG00000032194.167|Kank2 (ssRNA)
RNA: GGGAGUUCUACAGUCCGACGAUCGCUUCGAUAUCCGCAUGCUAAGAGUAAACAGAGACUGUGAUACUGACCAAGUACAGGCGCUCGCUAUGAAGCCCAUAUGUUCCUGAUUAAGAGCUGGCUGGCCUCAGAGCACUCCCAGAACUAGCUUAAAGUGACAGGCUUUGCUGAAAUCCAAAGGGACAAAAGAGUAGUUUUAUGUUUGUGUGUUUGUUUUUAAUGCCCUGGAGCUCCUGCUGGUGACAGGAGAGACAGACAGGCUGCACCUUUCUCUAACUGGGGUUCCUUUCUGGCCCCAGGAUCUCUCUUGCGGUCGCACUAGUGUGGAAUUCUCGGGUGUCAAGG
B2: ENSMUSG00000061578.337|Ksr2|72:76 (ssRNA)
RNA: GGGAGUUCUACAGUCCGACGAUCGCUUCGAUAUCCGCAUGCUAACCAGUCACCUGCCUCCCAGGGUUCUGCCUUGCCCUUAAGCUAGGGUCCUUCAAGCAUCCACAGACUUAGACACACGUGGUAACAUGCUUGUAAUCCUGGCACUCUGGAGGCUGAGGCAGGAGGAUAACAAGUCUAGACUAUAUAUGAUUUCUGAGGGUCUGUUAGUGAAUAAGUACCUGGAUGACAUGGGACAAGUCCCAGCCUUCCCUGCUCCUGCGCUGCUCUUCCUCUUAUGGGAUAGGGUCUAGGUCAAAUGUCACUCUUGCGGUCGCACUAGUGUGGAAUUCUCGGGUGUCAAGG
B3: ENSMUSG00000061578.1309|Ksr2 (ssRNA)
RNA: GGGAGUUCUACAGUCCGACGAUCGCUUCGAUAUCCGCAUGCUAUCUGCACCCAACUGAAUCUCCCACCCUCAAGUGUACCUCUCAGGAUAUCCCCAGGCACACGAAGAUGGAAUGGAAAGCCAGUGGGUAUCUCCCACCCACUUAGAUGCUGAUGGCCUGGGACUAUAAACAGGGACAGUUGGGUCUCCUAAGGAAUAGCUUCCAGGUCCAGGAUGCUGGCAUCUCCCAGAGAGAACUCCAUCCCCUGACCACCAAGGCCUUUGUAGAAGCAGGAAUCUCUUCCUCCUGUCCCACAGCCCCCACUCUUGCGGUCGCACUAGUGUGGAAUUCUCGGGUGUCAAGG
B4: ENSMUSG00000029636.197|Wasf3 (ssRNA)
RNA: GGGAGUUCUACAGUCCGACGAUCGCUUCGAUAUCCGCAUGCUAGACUUCCCCUCUCCUGCCCUGAUCCUUUUUACCAAAUGGCGAUUCCAUAGUCCUGGCUGAGGCAGGGGCUCAAAGUCCAGUGUCUGCUUUGCAAUUCUGGAAGGACAGCUGCUUAUUUAAAUAAGUCUGUGAUAUCCGCAGGCUUGGGUUACAGGGAGGACCUUGCAGAGGGACCAGGACACUGCCUUCCCUUAGGUGCAUUAUUUACGUGGCCUGCAGCUCUUAAUAUCUCUCACUGUUUAUGAAAAGAAAGAUUCAGACUCUUGCGGUCGCACUAGUGUGGAAUUCUCGGGUGUCAAGG

Molecular target: TDP-43 (Homo sapiens, UniProt Q13148 1-414)
Sequence (Q13148 whole entry): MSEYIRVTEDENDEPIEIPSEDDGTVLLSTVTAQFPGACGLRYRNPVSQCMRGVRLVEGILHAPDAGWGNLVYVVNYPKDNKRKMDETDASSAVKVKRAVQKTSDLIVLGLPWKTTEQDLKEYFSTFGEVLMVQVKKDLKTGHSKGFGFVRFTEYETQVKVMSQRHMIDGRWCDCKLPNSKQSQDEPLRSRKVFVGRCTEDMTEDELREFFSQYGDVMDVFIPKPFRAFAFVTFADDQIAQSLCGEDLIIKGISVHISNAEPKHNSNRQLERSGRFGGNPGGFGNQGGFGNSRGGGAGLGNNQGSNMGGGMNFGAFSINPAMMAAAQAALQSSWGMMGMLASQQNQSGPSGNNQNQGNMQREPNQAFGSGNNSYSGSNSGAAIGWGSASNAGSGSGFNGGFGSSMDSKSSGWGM
Assay: RNA Bind-n-Seq with designed 260-mer pool; 25 mM Tris-HCl, 150 mM KCl, 3 mM MgCl2, BSA (printed 500 mg/mL), 20 units/mL SUPERase IN; pH not stated; 500 nM RNA pool, 1 h, 4 C; TDP-43 5, 50, 500 nM; high values mean tight binding
Conditions: protein: recombinant; tags: SBP (GST cleaved off with PreScission; pGEX-GST-SBP)
In short: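 Streptavidin beads captured recombinant SBP-tagged TDP-43 at 5, 50 or 500 nM, and the beads were incubated for 1 h at 4 °C with 500 nM of an in vitro-transcribed pool of 260-nt 3′ UTR oligos in 25 mM Tris-HCl, 150 mM KCl, 3 mM MgCl2, BSA and SUPERase IN. After washing, bound RNA was eluted with biotin, reverse transcribed, PCR-amplified and sequenced. Binding is reported as R, the mapped-read-normalized abundance of each oligo in the bound sample divided by its abundance in the input. Two independent protein batches served as duplicates.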

| Binder | binding signal |
| --- | --- |
| B1 | 3.92 R (bound/input frequency ratio) |
| B2 | 0.335 R (bound/input frequency ratio) |
| B3 | 0.602 R (bound/input frequency ratio) |
| B4 | 0.304 R (bound/input frequency ratio) |

Source: paper PMC12864922, “TDP-43 directly inhibits mRNA accumulation in neurites through modulation of mRNA stability”
